According to article PMC4336329 (PLoS ONE, 2015):
Among all 310,000 compounds or so, about 14,000 (4.5%) showed an effect of 50% or more. Effects have a minus sign here. The entries come from a sample that favours strong results as a whole.

Each compound was assayed against human ether-à-go-go-related gene (hERG) potassium channel (human, UniProt Q12809) (assay: primary screen, population patch clamp on CHO cells stably expressing hERG; higher = less effect of the substance).
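Also: peak tail current of the secondary pulse compared with the same well before compound.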

Sequence of human ether-à-go-go-related gene (hERG) potassium channel (Q12809 whole entry, looked up): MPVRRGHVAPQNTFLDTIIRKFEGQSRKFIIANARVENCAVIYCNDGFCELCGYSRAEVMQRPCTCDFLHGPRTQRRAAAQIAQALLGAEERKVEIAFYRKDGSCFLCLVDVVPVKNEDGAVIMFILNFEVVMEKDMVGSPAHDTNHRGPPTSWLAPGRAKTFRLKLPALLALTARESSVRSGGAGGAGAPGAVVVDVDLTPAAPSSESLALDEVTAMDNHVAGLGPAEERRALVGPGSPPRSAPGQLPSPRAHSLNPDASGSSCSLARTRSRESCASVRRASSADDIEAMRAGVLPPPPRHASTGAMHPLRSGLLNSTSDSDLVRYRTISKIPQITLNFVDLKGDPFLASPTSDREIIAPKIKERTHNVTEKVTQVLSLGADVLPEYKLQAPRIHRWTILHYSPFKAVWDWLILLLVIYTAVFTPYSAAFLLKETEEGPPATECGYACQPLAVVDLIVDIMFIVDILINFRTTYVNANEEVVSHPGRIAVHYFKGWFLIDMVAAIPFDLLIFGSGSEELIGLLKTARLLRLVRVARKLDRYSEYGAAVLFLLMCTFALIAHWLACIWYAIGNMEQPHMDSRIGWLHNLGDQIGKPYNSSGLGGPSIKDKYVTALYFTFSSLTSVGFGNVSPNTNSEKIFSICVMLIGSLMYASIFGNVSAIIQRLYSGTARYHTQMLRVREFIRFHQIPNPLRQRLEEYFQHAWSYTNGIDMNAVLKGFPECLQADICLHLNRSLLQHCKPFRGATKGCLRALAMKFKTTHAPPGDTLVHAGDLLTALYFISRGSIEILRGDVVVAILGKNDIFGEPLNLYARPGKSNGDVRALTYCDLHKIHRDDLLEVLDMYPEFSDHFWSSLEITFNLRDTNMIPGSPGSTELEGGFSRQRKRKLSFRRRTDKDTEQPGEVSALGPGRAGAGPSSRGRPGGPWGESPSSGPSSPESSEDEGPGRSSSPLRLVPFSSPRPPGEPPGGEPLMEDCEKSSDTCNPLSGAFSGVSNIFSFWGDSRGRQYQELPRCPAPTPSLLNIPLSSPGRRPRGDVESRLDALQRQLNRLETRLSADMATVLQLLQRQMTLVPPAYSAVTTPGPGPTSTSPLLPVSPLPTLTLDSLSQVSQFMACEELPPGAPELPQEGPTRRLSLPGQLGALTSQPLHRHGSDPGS

SMILES | hERG current change (%, negative = inhibition) at 10uM [%]
C=CCOc1ccccc1CN1CCC(Cc2ccccc2)CC1 | -70.3
COc1ccc(CCNC(=O)CCn2c(=O)c3ccccc3n(CC(=O)NCC3CCCO3)c2=O)cc1OC (stereo not shown) | 8.86
CCOc1cc(C(=O)OCC(=O)Nc2cc(C)on2)cc(OCC)c1OCC | 2.29
CCNC(=O)CCn1nc(-c2ccc(Cl)cc2)c2ccccc2c1=O | -29
COCCNC(=O)C(c1ccc(F)cc1)N(C(=O)CCC(=O)Nc1nccs1)c1ccc(C)cc1 (stereo not shown) | -14.1
O=C(CN1CCN(S(=O)(=O)c2ccc(Br)cc2)CC1)c1ccc(O)c(O)c1 | -76.8
Cc1ccc(C(=O)N/C(=C\c2ccco2)C(=O)NCCN2CCOCC2)cc1 | -23.2
O=C(CCc1nc2ccccc2c(=O)[nH]1)NNC(=O)COc1ccc(Br)cc1 | 6.48
CCN(CC)S(=O)(=O)c1ccc(N2CCOCC2)c(NC(=O)CN2C(=O)NC(C)(c3ccccc3)C2=O)c1 (stereo not shown) | -24.1
CS(=O)(=O)Nc1nc2n(n1)C(c1ccc(F)cc1)CC(c1ccccc1)N2 (stereo not shown) | -4.13
Cc1cccc(C(=O)N2CCN(c3ccc([N+](=O)[O-])c(NCc4ccco4)c3)CC2)c1 | -34
COc1ccccc1NC(=O)CCS(=O)(=O)c1ccc2c(c1)NC(=O)C(C)S2 (stereo not shown) | -4.76
CC(C)OCCCNc1ncnc2c1nc1n2CCCC1 | -72.6
Cc1cccc(OCCCCc2c(C)n[nH]c2C)c1C | 9.64
O=C(CNS(=O)(=O)c1ccccc1)NCC(=O)OCc1ccc(C(=O)c2ccccc2)cc1 | -61.6
CCOC(=O)N1CCC(NC(=O)CS(=O)(=O)Cc2nc(-c3cccc(OC)c3)oc2C)CC1 | -54.2
O=c1c2ccccc2ncn1Cc1ccco1 | -19.8
CCOC(=O)C1(Cc2ccccc2)CCCN(CCCn2cccn2)C1 (stereo not shown) | -14.2
CN(C)C=O.Cc1ccc(S(=O)(=O)N(C)C)cc1NC(=S)Nc1ccc2[nH]c(=O)[nH]c2c1 | 76.2
Cc1ccc(Sc2ccc(S(=O)(=O)Nc3ccc(CC(=O)O)cc3)cc2)cc1C | 3.13
O=C(N/C=C/c1ccccc1)Nc1ccc(Cl)cc1 | 10.3

SMILES | hERG current change (%, negative = inhibition) at 10uM [%]
Cc1nn(C(=O)CN2C(=O)c3ccccc3C2=O)c(C)c1Br | 5.28
Cl.O=C(c1cc2ccccc2o1)N1CCN(Cc2ccccc2)CC1 | -32.6
CNC(=O)c1csc(Cc2c(Cl)sc3ccc(Cl)cc23)n1 | -2.3
C#CCOC(=O)C[N+](C)(C)CC#Cc1ccccc1.[Cl-] | 33.3
CN(C)CCCNC(=S)Nc1ccc(Oc2ccccc2)cc1 | -3.24
CCOc1ccc(-c2noc(CCC(=O)O)n2)cc1 | -1.59
O=C(c1ccc(Cn2cc(Cl)cn2)cc1)N1CCN(c2ccccc2)CC1 | -58.4
Nc1nc(-c2ccc(Cl)cc2)nnc1-c1ccc(Br)cc1 | 41
COC(=O)c1ccc(Nc2cc(C)nc3ccccc23)cc1.Cl | -37.3
Fc1cccc(CN2CCC(Cc3ccccc3)CC2)c1 | 5.12
COC(=O)c1[nH]c2ccccc2c1NC(=O)C(C)N1CCOCC1 (stereo not shown) | 9.7
O=[N+]([O-])c1ccc(N2CCCCCC2)c([N+](=O)[O-])c1 | 3.24
O=C(NCC(c1cccs1)N1CCOCC1)c1cn(-c2ccccc2)nc1-c1ccc(F)cc1 (stereo not shown) | -1.67
COCCCN(C(=O)CCOc1ccccc1C)c1c(N)n(Cc2ccccc2)c(=O)[nH]c1=O | -3.05
c1ccc(-c2nc(N3CCCCCC3)c3ccccc3n2)nc1 | -77.5
O=C(Nc1nnc(-c2ccc3c(c2)CCCC3)o1)C1CCCCC1 | 4.3
Cc1cccc(C)c1NC(=O)CN1CCN(CC(=O)c2cc(C)n(C3CC3)c2C)CC1 | -12.4
Brc1cccc(OCCN2CCCCC2)c1.O=C(O)C(=O)O | -21.3
c1ccc2c(NCC3CCCO3)nc(-c3ccncc3)nc2c1 (stereo not shown) | -14.6
COc1ccccc1CN1C[C@@H]2C[C@@H](c3cccc(O)c3)N3CCC[C@@]23C1=O | -33.6
COc1cccc(N2CCN(c3ccc4nnc(CCC(=O)N5CCN(C)CC5)n4n3)CC2)c1 | -1.62

SMILES | hERG current change (%, negative = inhibition) at 10uM [%]
Fc1ccccc1CN1CCC(Cc2ccccc2)CC1 | -24.4
Cc1ccc(C2(C)NC(=O)N(CC(=O)N(Cc3ccccc3)C(C)(C)C)C2=O)cc1 (stereo not shown) | -1.1
COc1ccc(S(=O)(=O)NCCc2nnc3ccc(SCC(=O)Nc4nc(C)cs4)nn23)cc1 | 25.3
C=C[C@@H]1c2cc(C)ccc2N(S(=O)(=O)c2ccc(C)cc2)[C@H](c2ccccc2C(F)(F)F)C1(C#N)C#N | 7.01
Cc1ccc(-c2nnc(N3CCOCC3)c3ccccc23)cc1S(N)(=O)=O | 17.3
CCOC(=O)c1[nH]c2ccc(F)cc2c1NC(=O)CCN1CCOCC1 | 3.03
c1ccc(Sc2ncccn2)nc1 | 12.2
O=C(NCc1ccccc1Cl)C1CCN(S(=O)(=O)c2ccc(-n3cnnn3)cc2)CC1 | -27.3
Cn1c(SCC(=O)NC(=O)c2cccc([N+](=O)[O-])c2)nnc1-c1ccc(F)cc1 | -23.3
CC1=C(C)C(OCCBr)N(c2cc(O)c(Cl)cc2F)C1=O (stereo not shown) | 4.66
Cc1ccc(C)c(C(=O)NC(C)c2ccc(-n3ccnc3)cc2)c1 (stereo not shown) | -62.4
C=CC1CN(C(=O)OCC(Cl)(Cl)Cl)C2CC3c4ccc(OC)cc4NC3C3CC1C2CO3 (stereo not shown) | -7.61
Cc1cccc(NC(=O)CN2CCCCCC2)c1 | 7.69
Cn1c(CCNC(=O)c2ccco2)nc2cc(NS(=O)(=O)c3ccc(Cl)cc3)ccc21 | -65.2
Cc1c(C)n(CCCN(C)C)c2ncnc(Nc3ccc(F)cc3)c12 | -50.8
COc1ccc(OC)c(CCNC(=O)C(C)n2nc(C)c3c(C)n(-c4ccccc4)nc3c2=O)c1 (stereo not shown) | -0.756
CCCCOc1ccc(NC(=O)CN2CCN(C(=O)OCC)CC2)cc1.Cl | -28.6
C=CCn1nnnc1SCC(=O)Nc1cccc(C(F)(F)F)c1 | 9.66
COc1ccc(CCNC(=O)C2CCN(S(=O)(=O)c3cccc4cccnc34)CC2)cc1OC | 12.1
Cc1ccc2c(c1)C1CN(C)CCC1N2C(=O)Nc1cccc(C(F)(F)F)c1 (stereo not shown) | -52.4
CCOC(=O)c1cc2c(=O)n3ccccc3nc2n(C(C)C)c1=NC(=O)c1ccncc1 | -67.5

SMILES | hERG current change (%, negative = inhibition) at 10uM [%]
Cc1cc(C(=O)CSc2cccc[n+]2[O-])c(C)n1-c1ccc(Br)cc1 | -68.6
CCOc1cc(Br)ccc1S(=O)(=O)NCc1ccccc1 | -30.3
Nc1c(Cl)cc(-c2csc(N3CCCC3c3nc4cc(Cl)c(Cl)cc4n3CCCO)n2)cc1Cl (stereo not shown) | -2.8
O=[N+]([O-])c1cc(Cl)ccc1Sc1ccccn1 | 3.65
CC1Sc2ccc(S(=O)(=O)NCCc3ccccc3)cc2NC1=O (stereo not shown) | 12.5
CCOc1ccccc1NC(=O)COC(=O)C(Cc1ccccc1)NC(=O)c1ccco1 (stereo not shown) | -8.33
N#Cc1ccc(-c2ccc(Cl)cc2)nc1SCC(=O)c1cccc(Cl)c1 | 28.9
O=C(c1ccc(N2CCN(C(=O)c3ccccc3)CC2)cc1)c1cccc(F)c1 | -74.5
Cc1ccc(Nc2nc(N)c([N+](=O)[O-])c(N3CCOCC3)n2)cc1C | -13.9
COc1cc(O)c(C(CCN2CCCCC2)c2ccc3c(c2)OCO3)c(OC)c1 (stereo not shown) | -78.3
COc1ccc(-n2c(C)c(C)c3c(NCCCO)ncnc32)cc1 | -14.3
COC(=O)c1ccccc1NC(=O)c1ccccc1OC | -23.1
Cc1cc(NC(=O)CN2CCCCC2)no1.O=C(O)C(=O)O | 18.8
CCOC(=O)CSc1nc(-c2ccncc2)ccc1C#N | -61.6
O=C(Nc1cccc(F)c1)c1cccnc1 | 3.96
COC(=O)c1ccccc1NC(=O)COC(=O)c1cccnc1 | 6.42
O=C(CN1CCN(Cc2ccccc2Cl)CC1)N/N=C/c1ccccn1 | -25.8
COC(=O)c1cn(C)c2ccc(S(=O)(=O)N3CC(C)CC(C)C3)cc2c1=O (stereo not shown) | -5.76
CC1=C(C(=O)OC(C)C)C(c2ccc(F)cc2)NC(=O)N1 (stereo not shown) | -5.4
